Reference: PubChem BioAssay
Where “and” joins values, the source holds several entries; their conditions need not be identical. Equal values may be shown once. This is one part of the list. Inconclusive results are not listed. Calls of active or inactive are those of the source.

Key:
[1] = inhibitors of TNFa-induced NFkB p65 translocation, primary screen, imaging, HUVEC, MLSMR starter and 10KST1 sets (AID 438;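 active = inhibition above 20% together with a positive visual image hit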;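 note: compound added about 3h40 before a 20 min TNFalpha stimulation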;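 for inhibition: signal is the nuclear over cytoplasmic p65 intensity ratio per well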); details: HUVEC TNFa-induced p65 nuclear translocation; cell count: measured here: nuclei count (cytotoxicity indicator), at 2.08 µM unless noted; inhibition: at 2 µM, stronger effect = higher value unless noted
[2] = inhibitors of mutant huntingtin aggregation, primary screen, imaging, exon1htt(103Q)mCFP cells, high-content imaging (AID 483;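 active = visual image review flags a hit and inhibition of aggregation exceeds 20%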;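 note: compound exposure lasted 3 days before fixation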;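 for nuclei count: percent of the per-plate median nuclei count of sample wells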); details: exon1htt(103Q)mCFP cell line, aggregate imaging, at 2 µM; inhibition of aggregation: stronger effect = higher value; nuclei count: measured here: cell count, toxicity
[3] = inhibitors of E-selectin induction by TNFa, primary screen, imaging, HUVEC, immunofluorescence, MLSMR starter and 10KST1 sets (AID 487;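 active = visually confirmed hit in the image check and inhibition above 20%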;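 for inhibition: signal is fraction of cell area covered by stained E-selectin grains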;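 for nuclei count: 100% = median nuclei count of all wells on the same plate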); details: HUVEC TNFalpha-induced E-selectin immunofluorescence imaging, at 2 µM; inhibition: stronger effect = higher value; nuclei count: measured here: cell number, toxicity
[4] = DUSP6 inhibitors restoring Erk phosphorylation by chemical complementation, primary imaging in DUSP6-transfected HeLa (AID 609;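 active = compounds giving at least 50% inhibition in the cell-based MKP-3 phosphatase rescue imaging test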;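 for inhibition: phospho-Erk level distribution per well compared with pooled transfected vehicle control wells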); details: HeLa MKP-3 transfected, phospho-Erk imaging KS statistic, at 10 µM
[5] = biological target: Dual specificity protein phosphatase 6 (Homo sapiens) (UniProt Q16828); assay: as above; details: HeLa MKP-3 transfected, phospho-Erk imaging KS statistic, at 10 µM, stronger effect = higher value
[6] = biological target: Voltage-gated potassium channel subunit beta-2 (Rattus norvegicus) (UniProt P62483); assay: KvBeta enzyme negative modulators, primary screen, biochemical, NADPH fluorescence (AID 622;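 active = fluorescence slope higher than the sample average by over 3 SD, cut at about -0.22 in these data, passing the limit was not always enough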;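 note: slope of raw intensity against log time taken from 70 to 1610 s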); details: recombinant KvBeta, 4-cyanobenzaldehyde reduction, at 10 µM, stronger effect = higher value
[7] = biological target: Voltage-gated potassium channel subunit beta-2 (Rattus norvegicus) (UniProt P62483); assay: KvBeta positive modulators, primary screen, biochemical, NADPH fluorescence (AID 623;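 active = NADPH fluorescence slope more negative than the mean of all samples by about 3 SD, 99.7% confidence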;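 note: fluorescence intensity change per second fitted from 20 to 320 s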); details: Recombinant KvBeta, NADPH fluorescence decrease slope, 10 min; at 10 µM; stronger effect = lower value
[8] = biological target: Alpha-2C adrenergic receptor (Homo sapiens) (UniProt P18825); assay: modulators of alpha2C/GIRK thallium flux, primary screen, cell-based, HEK293 alpha2C/GIRK1/2 (AID 624;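 active = fluorescence slope after compound addition differing from the mean of all screened samples at 99.7% confidence, in either direction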;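 note: slope of fluorescence ratio to pre-addition baseline per second over 15 to 24 s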); details: thallium flux BTC fluorescence, at 10 µM, actives lie on both sides
[9] = inhibitors of larval lipid processing in zebrafish, primary screen, whole organism, PED6 fluorescence, gall bladder and intestine (AID 686;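 active = a full or partial loss of lipid-probe fluorescence in the fish gall bladder, intestine or both, judged by eye; inactive = no fluorescence loss, or compound toxic to the fish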;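 note: larvae 5 to 7 days old with five fish per well; signal comes from phospholipase A2 cleavage of quenched PED6 carried via bile; overnight exposure to compound and PED6 before scoring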); details: Zebrafish larvae PED6 lipid processing, fluorescence scoring
[10] = inhibitors of Chlamydomonas gravitaxis, primary screen, whole organism, Chlamydomonas reinhardtii, WT vs cilia-less mutant, absorbance, 96-well (AID 463189); details: OD600 absorbance, 2 days, at 10 µM, stronger effect = higher value;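 note: 0% = wild type cc124 cells in DMSO and 100% = ciliumless bld1 mutant cells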
[11] = inhibitors of Sendai virus-induced IRF3 signaling, primary screen, TLR/RLR signaling modifier project, cell-based, Sendai virus stimulus, luciferase, 10K MLSCN set (AID 602276;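 active = inhibition at or above 50% at 10 µM; inactive = inhibition below 50%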;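 note: firefly luciferase from ISG56 promoter only with Renilla not read in this screen; 0% = Sendai virus plus DMSO and 100% = medium plus DMSO without virus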); details: HEK293 RL24 IRF3 luciferase reporter, at 10 µM, stronger effect = higher value
[12] = inhibitors of poly I:C-induced TLR3 signaling, primary screen, cell-based, poly I:C stimulus, luciferase, 10K MLSCN set (AID 602277;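 active = inhibition of the reporter signal at or above 50%; inactive = inhibition below 50%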); details: HEK293-TLR3 RL24 IRF3 luciferase reporter, at 10 µM, stronger effect = higher value
[13] = biological target: Solute carrier family 12 member 5 (Homo sapiens) (UniProt Q9H2X9); assay: KCC2 modulators in sodium-free buffer, confirmation, cell-based, HEK293 KCC2, thallium flux, secondary assay (AID 1713;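 active = thallium flux slope above the same plate's solvent-only control mean plus 3 SD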); details: FluoZin2 fluorescence, at 10 µM, stronger effect = higher value
PubChem AID 1714 = details: HEK293-KCC2 + bumetanide/ouabain, thallium flux FluoZin2; at 10 µM; stronger effect = higher value
[14] = biological target: Solute carrier family 12 member 5 (Homo sapiens) (UniProt Q9H2X9); assay: KCC2 modulators without ouabain present, confirmation, cell-based, HEK293 KCC2, thallium flux, FluoZin2, secondary assay 2 (AID 1715;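 active = thallium flux slope more than 3 SD above or below the plate's solvent-only control mean, mostly below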;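 note: raw slope with 0.1% DMSO as baseline and bumetanide as block control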); details: HEK293-KCC2, thallium flux FluoZin2 fluorescence; at 10 µM; actives lie on both sides
[15] = thallium flux modulation in parental HEK cells, confirmation, counter-screen for KCC2 modulator project, cell-based, counterscreen 1 (AID 1716;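 active = thallium flux rate significantly above the same plate's solvent-only control wells, beyond their mean plus 3 SD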); details: HEK293 parental cells, thallium flux FluoZin2, ouabain; at 10 µM; baseline-ratio fluorescence slope, 10–20 s after thallium
[16] = biological target: Solute carrier family 12 member 5 (Homo sapiens) (UniProt Q9H2X9); assay: KCC2 inhibitors and activators, ouabain retest, confirmation, HEK-KCC2 cells (AID 1717;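 active = thallium flux slope beyond 3 SD from same-plate DMSO control mean in most replicates, usually higher, sometimes lower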;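 note: slope of initial-normalized fluorescence between seconds 10 and 20 after thallium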); details: HEK293-KCC2, thallium flux FluoZin2 fluorescence, at 10 µM, bidirectional: low = inhibitor, high = activator
[17] = native HEK Tl+ uptake effects, second counter-screen – HEK cells, counterscreen 2, counter-screen for KCC2 modulator project, confirmation (AID 1718;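 active = thallium flux slope above the same plate's solvent-control mean plus 3 SD in both duplicate wells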;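 note: run without ouabain in cells lacking the KCC2 cotransporter; slope of fluorescence scaled to its starting value between 10 and 20 s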); details: HEK293 parental, thallium flux FluoZin-2 fluorescence slope; at 10 µM
[18] = biological target: Muscarinic acetylcholine receptor M4 (Homo sapiens) (UniProt P08173); assay: compounds altering M4/GIRK thallium flux, either direction, primary screen, M4 allosteric agonist project, cell-based, HEK293 M4/GIRK, BTC-AM (AID 625;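 active = fluorescence slope after compound addition differing from the mean of all tested samples at 99.7% confidence, mostly higher but some lower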;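 note: thallium influx through GIRK channels coupled to M4 in HEK293 cells with BTC-AM dye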); details: at 10 µM, actives lie on both sides
[19] = measured here: cell density z-score
[20] = measured here: nuclear c-Myc green intensity z-score
[21] = measured here: nuclear pErk red intensity z-score, stronger effect = higher value

Sequence of Dual specificity protein phosphatase 6 (Homo sapiens) (Q16828 whole entry, looked up): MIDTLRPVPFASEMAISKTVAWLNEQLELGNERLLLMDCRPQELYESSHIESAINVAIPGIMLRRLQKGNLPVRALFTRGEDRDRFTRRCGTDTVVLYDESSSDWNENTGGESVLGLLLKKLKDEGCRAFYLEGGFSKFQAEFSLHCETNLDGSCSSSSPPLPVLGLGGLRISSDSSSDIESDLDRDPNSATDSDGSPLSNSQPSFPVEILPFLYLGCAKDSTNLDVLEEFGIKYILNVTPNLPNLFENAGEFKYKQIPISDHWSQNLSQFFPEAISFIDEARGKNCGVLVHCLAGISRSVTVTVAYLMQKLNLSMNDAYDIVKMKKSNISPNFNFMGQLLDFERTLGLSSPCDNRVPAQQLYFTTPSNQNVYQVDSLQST
Sequence of Solute carrier family 12 member 5 (Homo sapiens) (Q9H2X9 whole entry, looked up): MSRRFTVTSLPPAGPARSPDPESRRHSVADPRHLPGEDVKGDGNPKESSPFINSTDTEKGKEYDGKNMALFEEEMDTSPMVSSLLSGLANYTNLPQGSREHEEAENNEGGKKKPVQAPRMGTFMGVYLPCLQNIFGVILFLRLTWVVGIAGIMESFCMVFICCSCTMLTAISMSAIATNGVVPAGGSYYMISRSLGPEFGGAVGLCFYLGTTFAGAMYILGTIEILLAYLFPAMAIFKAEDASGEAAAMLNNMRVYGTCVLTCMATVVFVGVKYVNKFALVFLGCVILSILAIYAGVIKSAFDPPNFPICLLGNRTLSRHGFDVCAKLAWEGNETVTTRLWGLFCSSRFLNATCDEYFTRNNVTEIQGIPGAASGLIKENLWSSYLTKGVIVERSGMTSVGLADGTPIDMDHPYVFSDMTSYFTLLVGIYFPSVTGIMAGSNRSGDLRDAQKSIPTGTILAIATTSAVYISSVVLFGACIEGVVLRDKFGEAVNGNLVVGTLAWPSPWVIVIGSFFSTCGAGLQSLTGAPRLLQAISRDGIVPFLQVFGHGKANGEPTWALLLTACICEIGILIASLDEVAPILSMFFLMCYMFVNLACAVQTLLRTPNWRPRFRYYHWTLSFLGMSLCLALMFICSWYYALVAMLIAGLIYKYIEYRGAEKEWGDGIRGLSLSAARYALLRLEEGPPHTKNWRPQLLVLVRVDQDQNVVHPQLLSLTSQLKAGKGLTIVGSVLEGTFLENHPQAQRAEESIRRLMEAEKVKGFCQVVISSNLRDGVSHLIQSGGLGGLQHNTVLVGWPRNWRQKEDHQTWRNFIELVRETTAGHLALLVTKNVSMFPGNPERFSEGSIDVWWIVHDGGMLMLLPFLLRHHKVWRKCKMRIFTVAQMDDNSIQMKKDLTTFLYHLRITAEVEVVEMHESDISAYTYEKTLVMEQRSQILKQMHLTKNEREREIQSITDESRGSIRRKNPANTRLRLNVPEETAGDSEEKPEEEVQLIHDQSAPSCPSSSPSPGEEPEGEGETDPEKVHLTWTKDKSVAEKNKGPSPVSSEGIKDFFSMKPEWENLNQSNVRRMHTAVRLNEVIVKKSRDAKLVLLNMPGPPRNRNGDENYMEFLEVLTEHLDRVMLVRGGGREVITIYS
Sequence of Voltage-gated potassium channel subunit beta-2 (Rattus norvegicus) (P62483 whole entry, looked up): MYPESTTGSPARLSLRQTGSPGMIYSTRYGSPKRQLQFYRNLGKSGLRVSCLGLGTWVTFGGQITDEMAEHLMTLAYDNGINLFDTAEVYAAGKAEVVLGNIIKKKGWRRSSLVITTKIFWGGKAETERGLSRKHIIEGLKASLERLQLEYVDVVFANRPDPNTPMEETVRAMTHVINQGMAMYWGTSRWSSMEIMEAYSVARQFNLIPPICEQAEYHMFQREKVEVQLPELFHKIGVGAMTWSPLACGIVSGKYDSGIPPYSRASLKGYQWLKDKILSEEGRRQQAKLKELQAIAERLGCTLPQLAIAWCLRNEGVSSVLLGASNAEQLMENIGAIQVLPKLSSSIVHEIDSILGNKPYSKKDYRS
Sequence of Alpha-2C adrenergic receptor (Homo sapiens) (P18825 whole entry, looked up): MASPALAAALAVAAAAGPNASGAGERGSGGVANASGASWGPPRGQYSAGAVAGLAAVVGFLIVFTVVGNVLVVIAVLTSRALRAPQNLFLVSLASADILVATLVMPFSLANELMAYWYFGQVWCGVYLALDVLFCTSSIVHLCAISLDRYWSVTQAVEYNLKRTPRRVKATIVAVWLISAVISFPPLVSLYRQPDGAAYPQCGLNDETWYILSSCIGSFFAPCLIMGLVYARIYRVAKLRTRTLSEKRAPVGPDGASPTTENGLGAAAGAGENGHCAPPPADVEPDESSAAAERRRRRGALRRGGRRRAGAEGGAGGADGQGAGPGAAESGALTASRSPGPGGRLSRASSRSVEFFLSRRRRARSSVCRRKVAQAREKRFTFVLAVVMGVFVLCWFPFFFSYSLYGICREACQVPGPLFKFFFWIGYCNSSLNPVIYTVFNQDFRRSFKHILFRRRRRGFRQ
Sequence of Muscarinic acetylcholine receptor M4 (Homo sapiens) (P08173 whole entry, looked up): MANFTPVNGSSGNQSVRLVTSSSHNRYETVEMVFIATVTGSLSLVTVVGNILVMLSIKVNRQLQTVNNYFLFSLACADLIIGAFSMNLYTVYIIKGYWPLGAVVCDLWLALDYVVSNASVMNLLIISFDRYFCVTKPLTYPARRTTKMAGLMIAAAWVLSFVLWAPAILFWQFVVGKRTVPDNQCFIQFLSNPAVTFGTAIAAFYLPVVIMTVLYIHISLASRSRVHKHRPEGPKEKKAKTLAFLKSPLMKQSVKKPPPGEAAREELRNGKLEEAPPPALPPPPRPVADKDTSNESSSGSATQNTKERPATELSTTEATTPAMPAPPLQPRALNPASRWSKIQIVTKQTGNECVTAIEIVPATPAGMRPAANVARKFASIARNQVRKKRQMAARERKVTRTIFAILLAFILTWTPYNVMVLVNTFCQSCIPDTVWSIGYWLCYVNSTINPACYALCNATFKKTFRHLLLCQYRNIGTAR

## CN1CC[C@@]23CCCC[C@@H]2[C@@H]1Cc1ccc(O)cc13
[1]
  cell count: 612
  inhibition: -2% (inactive)
[2]
  inhibition of aggregation: -9.3% (inactive)
  nuclei count: 78.9%
[3]
  inhibition: -41.4% (inactive)
  nuclei count: 127%
[4]; [19]
  z-score: -1.02
[4]; [20]
  z-score: 0.228
[4]; [21]
  z-score: 2.32
[5]
  inhibition: -3.03% (inactive)
[6]
  fluorescence slope: -0.439 (inactive)
[7]
  NADPH fluorescence slope: 2.4e-05 (inactive)
[8]
  slope: 0.00406 (inactive)
[9]
  outcome: inactive
[10]
  inhibition: -11.1% (inactive)
[11]
  inhibition: -1.46% (inactive)
[12]
  inhibition: 37.2% (inactive)

## COc1ccc2[nH]cc(CCN(C)C)c2c1
[1]
  cell count: 560
  inhibition: -3.3% (inactive)
[2]
  inhibition of aggregation: -16.8% (inactive)
  nuclei count: 95.6%
[3]
  inhibition: -34% (inactive)
  nuclei count: 102%
[4]; [19]
  z-score: -0.633
[4]; [20]
  z-score: 0.535
[4]; [21]
  z-score: 0.345
[5]
  inhibition: 3.59% (inactive)
[6]
  fluorescence slope: -0.516 (inactive)
[7]
  NADPH fluorescence slope: 1.6e-07 (inactive)
[8]
  slope: 0.00666 (inactive)
[9]
  outcome: inactive
[10]
  inhibition: 12.8% (inactive) and -9.88% (inactive)
[11]
  inhibition: 7.44% (inactive)
[12]
  inhibition: 13.2% (inactive)

## O=C(CSC1c2ccccc2-c2ccccc21)N/N=C/c1ccccc1
[13]
  normalised thallium flux (F/F0 slope): 0.00922 (inactive)
PubChem AID 1714;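 note: raw slope of fluorescence over initial fluorescence between 10 and 20 s after thallium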
  normalized thallium flux: 0.00567 (inactive)
[14]
  normalized thallium flux: 0.0321 (inactive)
[15]
  thallium flux rate (normalised fluorescence): 0.00741 (inactive)
[16]
  raw Tl+ flux slope (below DMSO = inhibition, above = activation): 0.02 (inactive)
[17]
  thallium flux slope: 0.0112 (active)

## C[N+]1(C)CCN(c2ccccc2)CC1
[1]
  cell count: 637
  inhibition: -3.4% (inactive)
[2]
  inhibition of aggregation: -27% (inactive)
  nuclei count: 102%
[3]
  inhibition: -66.8% (inactive)
  nuclei count: 118%
[4]; [19]
  z-score: 1.65
[4]; [20]
  z-score: -1.1
[4]; [21]
  z-score: -0.542
[5]
  inhibition: 19% (inactive)
[6]
  fluorescence slope: -0.439 (inactive)
[7]
  NADPH fluorescence slope: -4.1e-05 (inactive)
[8]
  slope: 0.00481 (inactive)
[9]
  outcome: inactive
[10]
  inhibition: 7.37% (inactive) and 14.5% (inactive)
[11]
  inhibition: 0.511% (inactive)
[12]
  inhibition: 51.8% (active)

## O=c1[nH]c(=O)n(-c2cccc3ccccc23)c(O)c1C=NCCCn1ccnc1
[1]
  cell count: 430
  inhibition: 2.6% (inactive)
[2]
  inhibition of aggregation: -2.6% (inactive)
  nuclei count: 113%
[3]
  inhibition: -19% (inactive)
  nuclei count: 71.8%
[4]; [19]
  z-score: 0.0574
[4]; [20]
  z-score: -0.666
[4]; [21]
  z-score: -0.681
[5]
  inhibition: -5.95% (inactive)
[6]
  fluorescence slope: -0.411 (inactive)
[7]
  NADPH fluorescence slope: -2.1e-05 (inactive)
[8]
  slope: 0.00458 (inactive)
[18]
  fluorescence slope: 0.00656 (inactive)
[9]
  outcome: inactive
[10]
  inhibition: -5.53% (inactive)
[11]
  inhibition: 19% (inactive)
[12]
  inhibition: 17.8% (inactive)
